Ba/F3 V617F tox: lowers viability of Ba/F3 cells expressing EpoR and JAK2V617F; ATP luminescence; inhibition, % at 5.6 µM; hit rate 1.1% among 220,000; AID 1446;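 active means inhibition above the campaign mean plus 3 SD over all tested compounds, cut at about 24% in these data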;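 further: cytokine-independent growth of Ba/F3 cells driven by EpoR plus mutant JAK2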
APP 5UTR inh: APP translation inhibition; SH-SY5Y APP 5'UTR-luciferase reporter, luminescence; inhibition, % at 2 µM; hit rate 0.82% among 190,000; AID 1285;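 active means inhibition above a set limit, derived from the sample mean plus 3 SD, cut at about 45% in these data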
BaF3 tox: counter-screen for JAK2V617F inhibitors: parental Ba/F3 viability inhibitors. CellTiter-Glo ATP luminescence. hit rate 1.1% among 220,000. AID 1486. inhibition, % at 5.6 µM;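 active means inhibition above a per-campaign cutoff, the mean inhibition of all tested compounds plus 3 SD, cut at about 27% in these data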
aSyn 5UTR inh: MLPCN primary screen, SNCA 5' untranslated region; alpha-synuclein 5'UTR reporter, inhibitor activity; inhibition, % (tested at 7.5 µM); hit rate 0.82% among 300,000; in the data active means inhibition above about 60%;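 further: H4 neuroglioblastoma cells stably carrying SNCA 5'UTR luciferase fusion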
IEC-6 tox: counter-screen for KLF5 inhibitors: cytotoxicity in IEC-6 cells; IEC-6 cytotoxicity, luminescence viability; inhibition, % at 5 µM; hit rate 0.78% among 290,000; AID 1825; in the data active means inhibition above about 22%
KLF5 inhibitor: suppresses KLF5 promoter-driven expression | inhibition, % at 5 µM | DLD-1 KLF5 promoter-luciferase reporter, luminescence | AID 1700 | hit rate 0.23% among 290,000;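 active means inhibition above a per-plate limit of that plate's mean compound inhibition plus 3 SD, cut at about 60% in these data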;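 further: higher means less KLF5 promoter-driven luciferase light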
Each line names hits and unclear results; the compound was inactive in the other large screens. This is a sample that favours compounds with a hit; in the whole collection about 2.2% have one here.

O=C(c1cc([N+](=O)[O-])ccc1N1CCOCC1)N1CCOCC1	none
Cc1csc(SCC(=O)NCc2ccccc2)n1	none
COc1ccc(/C(C)=N/NC(=O)c2nnn(-c3nonc3N)c2CN(C)c2ccccc2)cc1	none (no result: Ba/F3 V617F tox, APP 5UTR inh, BaF3 tox)
CCCCOCCCNC(=O)N[C@H](C(=O)OC)C(C)C	none
COc1ccc(C)cc1NC(=O)c1nnn(Cc2cc(C)ccc2C)c1N	none
CS(=O)(=O)N(CC(=O)NCc1ccncc1)C1CCCCC1	none
N/C(=N\OC(=O)c1ccccc1)c1ccccn1	none
CCCNc1nc2c(c(=O)n(C)c(=O)n2C)n1Cc1cccc(C)c1	Ba/F3 V617F tox 42, BaF3 tox 45
CC1C(=O)NN=C1C(=O)N/N=C/c1ccco1 (stereo unspecified)	APP 5UTR inh 72.0
C/C(=N\NC(=O)c1cc2ccccc2cc1O)c1ccccn1	aSyn 5UTR inh 88 (no result: Ba/F3 V617F tox, APP 5UTR inh, BaF3 tox)
COc1ccc(C(=O)C2CCCN(C(=O)c3ccc4cc[nH]c4c3)C2)c(C)c1 (stereo unspecified)	none
COc1ccccc1CNC(=O)CS(=O)(=O)c1ccccc1	none (no result: Ba/F3 V617F tox, APP 5UTR inh, BaF3 tox)
CCOC(=O)/C(=C\c1cccnc1)C(=O)c1cc(C(C)=O)c(Nc2ccccc2)s1	aSyn 5UTR inh 83
NS(=O)(=O)c1ccc(NC(=O)COC(=O)C2CC(=O)N(Cc3ccccc3)C2)cc1 (stereo unspecified)	none
COc1ccc2cc(/C=N/NC(=O)c3ccc(CN(c4ccc(C)c(C)c4)S(C)(=O)=O)cc3)c(Cl)nc2c1	aSyn 5UTR inh 65
Cc1c(C(=O)NCC2CCCO2)oc2ccc3c(c12)C(=O)CC(C)(C)O3 (stereo unspecified)	BaF3 tox 94
FC(F)(F)c1ccccc1NC(=S)N/N=C1\CC2CC=CC12 (stereo unspecified)	APP 5UTR inh 86 (no result: aSyn 5UTR inh)
CC(=O)c1ccccc1OCCCN1CCCCC1	none
CCCCCn1c(Sc2ncccn2)nc2c1c(=O)[nH]c(=O)n2C	APP 5UTR inh 64
Cc1ccc(-c2nn(CC(=O)NN3CCOCC3)c(=O)c3ccccc23)cc1	none (no result: APP 5UTR inh)
CCC(C(=O)OC)(C(=O)OC)c1ccc([N+](=O)[O-])cc1	none
Oc1ccc2ccccc2c1/C=N/Nc1nnc(-c2ncc[nH]2)c2ccccc12	aSyn 5UTR inh 102
Cc1ccc(NC(=O)N2CCCC2C(=O)NCCC2=CCCCC2)cc1 (stereo unspecified)	APP 5UTR inh 48
CC1C/C(=C/c2ccccn2)C(=O)/C(=C/c2ccccn2)C1 (stereo unspecified)	Ba/F3 V617F tox 52, APP 5UTR inh 98, BaF3 tox 73, aSyn 5UTR inh 89
Cc1ccc(NC(=O)CN2CCc3ccccc3C2)cc1S(=O)(=O)N(C)C	none
COc1ccc(-c2cc3nc(C)cc(-c4ccc(OC)cc4)n3n2)cc1	none (no result: Ba/F3 V617F tox, APP 5UTR inh, BaF3 tox)
O=C(O)CSc1cccc[n+]1[O-]	none
CSc1cccc(NC(=O)c2[nH]c(C)c(C(C)=O)c2C)c1	none (no result: Ba/F3 V617F tox, APP 5UTR inh, BaF3 tox)
CCOC(=O)Cn1c2c(c(=N)c3c1CCC3)CCCC2	none
Cc1ccc(/C=N/NC(=O)c2csc3c2CCCC3)cc1	APP 5UTR inh 89.7
Cc1nn(C)cc1CN(C)C(=O)c1cc(-c2ccccc2)nc2ccc(Br)cc12	none
c1ccc(-c2ccccc2OCCOCCN2CCc3ccccc3C2)cc1	BaF3 tox 47
Cc1ccc(C(=O)NCCc2ccccc2)cc1	aSyn 5UTR inh 71 (no result: Ba/F3 V617F tox, APP 5UTR inh, BaF3 tox)
COc1ccc(CCNc2c(C)c(C)nc3ncnn23)cc1	Ba/F3 V617F tox 51, BaF3 tox 58
CCCCCCn1c(NCC)nc2c1c(=O)n(C)c(=O)n2C	Ba/F3 V617F tox 54, BaF3 tox 59
CC(C)(C)C1CCC(OC(=O)C[N+]2(C)CCCC2)CC1 (stereo unspecified)	Ba/F3 V617F tox 32, BaF3 tox 36
Brc1ccc(-c2cnc3n2CCCC3)cc1	none
CCOC(=O)Cc1csc(NC(=O)c2c(O)c3ccccc3n(CC(C)C)c2=O)n1	aSyn 5UTR inh 74.6 (no result: APP 5UTR inh)
CCOc1ccc(NC(=S)Nc2ccccc2C2CC2)cc1	BaF3 tox 80.6
CCC(=O)Nc1cccc(-c2cc3ccccc3oc2=O)c1	none
O=[N+]([O-])c1ccc(N/N=C/c2ccc[nH]2)cc1	Ba/F3 V617F tox 60, APP 5UTR inh 65, BaF3 tox 33 (no result: aSyn 5UTR inh)
CN(C)c1ccc(N/C(N)=N/c2nc(C(F)(F)F)cc(C(F)(F)F)n2)cc1	none
CCc1cc(=O)oc2cc3occ(-c4ccc(OC)c(F)c4)c3cc12	APP 5UTR inh 91
O=C(Oc1c(CN2CCOCC2)cc(Cl)c2cccnc12)c1ccccc1F	APP 5UTR inh 75, aSyn 5UTR inh 106
CCCC(NC(=S)NCC1CCCO1)C12CC3CC(CC(C3)C1)C2 (stereo unspecified)	none
CCCCn1c(=O)c(C(=O)N/N=C/c2ccc(F)cc2)c(O)c2ccccc21	BaF3 tox 79.7
CCOC(=O)C1CCN(C(=O)c2cc(COc3ccc(F)cc3F)on2)CC1	none (no result: Ba/F3 V617F tox, APP 5UTR inh, BaF3 tox)
CCOc1ccc(-n2c(C)cc(C(=O)CCl)c2C)cc1	aSyn 5UTR inh 110.8
O=[N+]([O-])c1ccc(N/N=C/c2cccc(O)c2O)cc1	none (no result: Ba/F3 V617F tox, APP 5UTR inh, BaF3 tox)
COc1ccc(CNC(=O)CCC2N=C3c4ccccc4N=C(SCC(=O)NCC4CCCO4)N3C2=O)cc1 (stereo unspecified)	none (no result: Ba/F3 V617F tox, APP 5UTR inh, BaF3 tox)
CCc1nnc(N/N=C/c2cc(Br)c(O)cc2O)n1N	none (no result: Ba/F3 V617F tox, APP 5UTR inh, BaF3 tox)
C#CC[N+]1(CC#Cc2cccc(C)c2)CCCCC1	Ba/F3 V617F tox 76.2, BaF3 tox 67.3
CCCc1n(CC(O)COCc2ccccc2)c2ccccc2[n+]1C (stereo unspecified)	BaF3 tox 33.8
Cc1ccc(Cl)cc1N1CCN(C(=O)CCS(=O)(=O)c2ccc3c(c2)NC(=O)CO3)CC1	none (no result: Ba/F3 V617F tox, APP 5UTR inh, BaF3 tox)
O=C(CN(C(=O)c1ccc(Cl)cc1Cl)N1C(=O)C2C3C=CC(C3)C2C1=O)c1ccc(F)cc1 (stereo unspecified)	none
COC(=O)[C@@]12CCCCN1[C@H](c1ccc(-c3ccc(C(C)=O)cc3)cc1)[C@@H]1C(=O)N(C)C(=O)[C@@H]12	none (no result: Ba/F3 V617F tox, APP 5UTR inh, BaF3 tox, IEC-6 tox, KLF5 inhibitor)
NC(=O)CC(NC(=O)c1ccc(Br)cc1)c1ccc(N2CCCCCC2)c([N+](=O)[O-])c1 (stereo unspecified)	none (no result: Ba/F3 V617F tox, APP 5UTR inh, BaF3 tox)
CN(C)CCCN(C(=O)CCc1ccccc1)c1nc2ccc(F)cc2s1	none
CC1C(=O)N2CCCc3cc(S(=O)(=O)N(C)c4ccccc4)cc1c32 (stereo unspecified)	none (no result: Ba/F3 V617F tox, APP 5UTR inh, BaF3 tox)
CCc1cc(=O)oc2cc(C)cc(OC(C)C(=O)NCc3ccccn3)c12 (stereo unspecified)	none (no result: Ba/F3 V617F tox, APP 5UTR inh, BaF3 tox)
COc1ccc2[nH]c(=O)c(CN(Cc3cccs3)S(=O)(=O)c3c(C)ccc4nsnc34)cc2c1	aSyn 5UTR inh 89
CC[n+]1c(/C=C2/C=C(C)CC(C)C2)sc2ccccc21 (stereo unspecified)	Ba/F3 V617F tox 60, BaF3 tox 55
COc1ccc(/C(C)=N/NC(=O)CNC(=O)C(c2ccccc2)c2ccccc2)c(OC)c1	none (no result: Ba/F3 V617F tox, APP 5UTR inh, BaF3 tox)
O=C(Nc1ccccc1Sc1ccccc1)C1CCCO1 (stereo unspecified)	APP 5UTR inh 49
CC(C)(C)c1cc(CCC(=O)NNC(=S)NC(=O)c2ccccc2)cc(C(C)(C)C)c1O	aSyn 5UTR inh 66
